Screening data deposited in PubChem by Sanford-Burnham Center for Chemical Genomics.
CYP2C19 inhib = blockers of cytochrome P450 2C19 activity – biochemical, luminescence, ADME assay, primary screen; P33261; CYP2C19 Supersomes, luciferin-H EGE luminescence, 30 min; inhibition, % at 5 µM; hit rate 21% among 96,000;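 active = CYP2C19 inhibition above a set limit at 5 µM in the primary screen, cut at about 50% in these data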
PLAP act = PLAP enzyme activators, biochemical, luminescence, HTS; Alkaline phosphatase, placental type (Homo sapiens), P05187; activation fold at 20 µM; hit rate 1.2% among 96,000; purified PLAP enzyme, luminescent substrate read-out; active compounds read high; in the data active = activation fold above about 2
Target sequence (P05187 whole entry, looked up): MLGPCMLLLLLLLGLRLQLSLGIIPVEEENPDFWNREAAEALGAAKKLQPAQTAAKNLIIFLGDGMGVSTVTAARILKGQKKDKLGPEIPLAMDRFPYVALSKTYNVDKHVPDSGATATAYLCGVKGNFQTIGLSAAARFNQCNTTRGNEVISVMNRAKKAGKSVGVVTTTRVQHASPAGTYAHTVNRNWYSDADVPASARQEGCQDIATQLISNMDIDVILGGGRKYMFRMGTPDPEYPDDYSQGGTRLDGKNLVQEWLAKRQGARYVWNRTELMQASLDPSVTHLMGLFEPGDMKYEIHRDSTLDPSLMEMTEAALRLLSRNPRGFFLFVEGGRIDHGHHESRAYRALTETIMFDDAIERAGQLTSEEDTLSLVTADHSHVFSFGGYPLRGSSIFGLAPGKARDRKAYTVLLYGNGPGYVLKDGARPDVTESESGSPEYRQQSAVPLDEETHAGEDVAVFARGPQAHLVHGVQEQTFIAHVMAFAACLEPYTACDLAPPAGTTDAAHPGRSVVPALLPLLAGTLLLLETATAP
CYP2C9 activ = human CYP2C9 activators, primary screen, biochemical, luminescence; AID 1024, 2008; activation factor at 5 µM; hit rate 1.4% among 96,000; recombinant CYP2C9, luciferin-H conversion; active compounds read high; factor 1 = untreated enzyme, 0 = blocked;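 active = activation factor of 2 or more for CYP2C9 at a 5 µM dose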
CYP2C19 act = human CYP2C19 activators, primary screen, biochemical, luminescence; Cytochrome P450 2C19 (Homo sapiens), P33261; 96,000 tested, under 10 active; recombinant CYP2C19, luciferin-H EGE luminescence; active compounds read high; 0 = fully inhibited enzyme, 1 = untreated enzyme; activation factor at 5 µM;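 active = activation factor of at least 2 at 5 µM in the primary screen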
CYP2C9 inh = blockers of cytochrome P450 2C9 activity – biochemical, luminescence, ADME assay, primary screen; hit rate 20% among 96,000; P11712; CYP2C9 Supersomes, luciferin-H conversion; inhibition, % at 5 µM;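 active = blocking of liver enzyme CYP2C9 beyond about 50% at 5 µM, limit read from the data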
Each line names hits and unclear results; the compound was inactive in the other large screens. Hits are enriched below; roughly 31% of the tested compounds scored in any of these assays.

Cc1nc(N2CCN(S(=O)(=O)c3ccccc3)CC2)c2cc(-c3ccccc3)sc2n1	CYP2C9 inh 52.6
O=C(Nc1cccnc1)C1CC(c2ccccc2O)=NO1 (stereo not drawn)	CYP2C19 inhib 80.2, PLAP act 2, CYP2C9 inh 51.3
O=C(NCc1cccc(Cl)c1)c1ccc2c(c1)OCO2	CYP2C19 inhib 50.2
CCn1c(C(c2ccccc2)c2ccccc2)n[nH]c1=S	CYP2C9 inh 82
COc1ccc(-n2c(Cc3cccn3C)nnc2SCC(=O)Nc2nc(C)cs2)cc1	none
N#CC1=C(N)C2=C(N3CCCCC3)CCCC2C1(C#N)C#N (stereo not drawn)	CYP2C9 inh 50.7
COc1cccc(-c2nc(CS(=O)(=O)CC(=O)NC3CCCc4ccccc43)c(C)o2)c1 (stereo not drawn)	none
CCc1ccc(-c2nc(CN3CCC(C(=O)NCc4ccccc4OC)CC3)c(C)o2)cc1	none (no result: PLAP act)
Cc1cccc(-c2nc(CSCC(=O)NCc3cccs3)c(C)o2)c1	none
O=C(CSc1ncccn1)NCc1ccccc1	none
COc1cc2c(C(=O)NCc3ccc(C)o3)cn(CC(C)C)c(=O)c2cc1OC	none
COc1cccc(-n2c(SCC(=O)Nc3cc(C)on3)nc3ccccc3c2=O)c1	none
O=C1c2ccccc2C(=O)C1c1ccc2ccccc2n1	CYP2C19 inhib 82, CYP2C9 inh 74
COc1ccc(-c2cc3ccc(OCc4nn[nH]n4)cc3oc2=O)cc1OC	CYP2C9 inh 58.9
CCOc1ccc(Cl)cc1S(=O)(=O)n1cnc2cc(C)c(C)cc21	CYP2C19 inhib 91, CYP2C9 inh 58
O=C(NC1CCCC1)C1CCCN(S(=O)(=O)c2cccc3cccnc23)C1 (stereo not drawn)	CYP2C9 activ 2.6
COc1ccc(C(=S)N2CCCC2)cc1C	CYP2C19 inhib 91.0
O=C(NCC(c1cccs1)N1CCOCC1)c1ccc(Cl)s1 (stereo not drawn)	CYP2C19 inhib 72, CYP2C9 inh 54
COc1ccc(NS(=O)(=O)c2ccc(S(=O)(=O)N3CCCC3)cc2)cc1	CYP2C9 inh 68.7
COc1cc(S(=O)(=O)NC2CCCC2)ccc1F	CYP2C19 inhib 90
COCON1C(=O)CN(C(C)=O)C1c1ccc(Cl)cc1Cl (stereo not drawn)	none
CCC(NC(=O)Nc1nccs1)(C(F)(F)F)C(F)(F)F	none
CC(C)(C)Nc1nc(OCC(F)(F)F)nc(OCC(F)(F)F)n1	none
O=C(NCCN=C1NS(=O)(=O)c2ccccc21)c1ccco1	none
Cc1cc(Nc2ccccc2)n(CCOC(=O)COc2ccccc2)n1	none
C=CCn1c(SCC(=O)N2CCOCC2)nc2sc3c(c2c1=O)CCCC3	CYP2C19 inhib 71, CYP2C9 inh 80
CCOC(=O)CC1=NC(=O)CS1	none
CC(=O)NC1=NC(=O)/C(=C/N2CCOCC2)S1	none
COc1ccc(NC(=O)c2ccc(-n3cccn3)nc2)c(OC)c1	none
CN1C(=S)SC(/[N+]([O-])=C\c2ccco2)C1(C)C (stereo not drawn)	none
CC1CC(N(C(=O)c2ccco2)c2ccccc2)c2ccccc2N1 (stereo not drawn)	CYP2C19 inhib 84.5, CYP2C9 inh 96.0
CCCc1ccc(-c2cc(N)n[nH]2)cc1	none
CNC(=O)C1CC(=O)N(CCCc2ccccc2)C(=Nc2ccccc2)S1 (stereo not drawn)	CYP2C19 inhib 64.6, CYP2C9 inh 56.3
Cc1onc(-c2ccccc2)c1C(=O)N1CC(C)OC(C)C1 (stereo not drawn)	none
Cc1ccccc1NC1C=CS(=O)(=O)C1 (stereo not drawn)	none
Cc1[nH]n(-c2ccccc2)c(=O)c1-c1cccc(Cl)c1	CYP2C9 inh 71
COc1ccc(NC(=O)C(CCSC)N2C(=O)c3ccccc3C2=O)cc1 (stereo not drawn)	none
Cc1nc2nc(-c3ccccc3)cc(=O)n2[nH]1	none
Cc1c(C(=O)N2CCCCC2)nnn1-c1nonc1N	none
O=S(=O)(Nc1cc(Cl)ccn1)c1ccc(Cl)cc1	CYP2C9 inh 74.0
O=C(CNS(=O)(=O)c1ccccc1Br)OCC(=O)N1CCc2ccccc21	none
COc1ccc(NC(=O)C2CCCN2C(=O)OCc2ccccc2)c(OC)c1 (stereo not drawn)	none
COc1ccc(C(=O)c2ccc(OC)c(N)c2)cc1N	CYP2C9 activ 2.6
O=C(NCc1ccccn1)c1cn(CCc2ccccc2)nn1	none
Cc1c(Cl)c([N+](=O)[O-])nn1CC(=O)N1CCc2ccccc2C1	none
CCCC(=O)Nc1c(C)n[nH]c1C	CYP2C9 inh 62
CS(=O)(=O)N(CC(=O)Nc1ccc2c(c1)OCO2)c1ccc(Cl)cc1	CYP2C19 inhib 88.4, CYP2C9 inh 89.9
CC(/C=N/NC(=O)c1cc(-c2ccc(Cl)cc2)nc2ccccc12)=C\c1ccco1	CYP2C9 inh 89
O=C(Cn1nnc2c(cnn2-c2ccc(F)cc2)c1=O)OC1CCCCC1	CYP2C19 inhib 62
CSc1nsc(SCC(=O)Nc2ccc(Br)cn2)n1	CYP2C19 inhib 73.3
CCOC(=O)CC1=C(C(=O)OCC)C(c2cccnc2)C(C#N)=C(N)O1 (stereo not drawn)	CYP2C19 inhib 56
O=C(NCCc1c[nH]c2ccccc12)c1cnc2sccn2c1=O	CYP2C19 inhib 89, CYP2C9 activ 2.5
COc1ccc(S(=O)(=O)N(CCc2ccccc2)CC(=O)N2CCOCC2)cc1	none
CCn1cc(C(=O)OCC(=O)Nc2ccc(S(=O)(=O)N3CCCC3)cc2)c(=O)c2ccc(C)nc21	CYP2C9 inh 68
Cc1nc(NC(=O)CSc2ccccc2N)sc1C	CYP2C9 inh 76
COC(=O)c1cccc(Nc2cc(C)nc(-c3ccccc3O)n2)c1	none
CCOC(=O)CCc1c(C)c2ccc(OCC)c(C)c2oc1=O	none
O=C(N/N=C/c1ccc(OC(=O)c2ccccc2)cc1)c1ccc(CN2CCOCC2)cc1	CYP2C9 inh 59
Cc1ccnc2nc(C(=O)Nc3ccc4c(c3)OCO4)nn12	CYP2C19 inhib 75.3
CC1(C(=O)NCc2ccccc2)Oc2ccccc2NC1=O (stereo not drawn)	CYP2C19 inhib 77, CYP2C9 inh 76
Cc1ccc(NC(=O)c2ccccc2OCC(=O)c2ccccc2)cc1	none
CN(C)c1cc[nH]c(=O)c1C#N	none
Cc1ccc(C2C(C#N)=C(N)Oc3c2sc2ccccc32)o1 (stereo not drawn)	CYP2C19 inhib 62.8, CYP2C9 inh 81.1
CCOC(=O)N1CCC(Nc2c(NCCCN(CC)Cc3ccccc3)c(=O)c2=O)CC1	none
Cc1cccc(NC(=O)C23CCC(C)(C2Br)C3(C)C)c1 (stereo not drawn)	none
